IMPase cell inh: cell-permeable inhibitors of inositol monophosphatase (IMPase); CHO-M1 cells, IP1 accumulation, HTRF TR-FRET ratio; 120,000 tested, under 10 active; inhibition (IP1 accumulation), % at 46.1 µM; AID 901; active means well fitted curve in the direction sought with a large enough effect in the signal ratio, not every such curve was filed as active; inconclusive means small, poorly fitted or top-dose-only effect, or a change in a side signal; inactive means no such curve, though single readings can be large or run the other way; the % refers to the signal ratio;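 further: cells stimulated with carbachol in lithium chloride buffer; plate controls were DMSO basal wells for no effect and reference inhibitor wells for full effect; higher means more IMPase inhibition seen as more IP1 and lower FRET ratio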
Target sequence (P97697 whole entry, looked up): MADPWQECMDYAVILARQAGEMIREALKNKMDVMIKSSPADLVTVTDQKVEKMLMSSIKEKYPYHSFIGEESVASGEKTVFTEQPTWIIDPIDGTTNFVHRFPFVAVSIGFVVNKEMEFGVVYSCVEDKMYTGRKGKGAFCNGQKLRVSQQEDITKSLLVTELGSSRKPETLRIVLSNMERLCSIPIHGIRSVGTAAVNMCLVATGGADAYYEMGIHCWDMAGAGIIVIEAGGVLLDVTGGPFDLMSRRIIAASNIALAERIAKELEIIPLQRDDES
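Seeded CHO-M1 cells were dosed with compound at up to 46 uM, stimulated with carbachol for 30 min, then lysed in IP-One detection reagents. Higher IP1 lowers the TR-FRET signal.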
LMNA splice mod: changes lamin A minigene splicing in HeLa cells | HeLa LMNA splicing GFP/RFP minigene ratio, 48 h | Potency, µM (highest dose often 46.1 µM), for inactives: at the top dose ratio change, negative = inhibition, usual class: inhibitors | 0.01% of 200,000 active | AID 1487; active means well fitted inhibition curve with a large enough effect in the signal ratio, with a control signal flat, not every such curve was filed as active; inconclusive means small, poorly fitted or top-dose-only effect, or effect the other way, or a change in a side signal; the % refers to the signal ratio; further: potency means the concentration at half of the fitted maximal effect
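S3 HeLa stable clones carrying a lamin A-EGFP splicing minigene plus DsRed2 were seeded at 600 cells/well in Opti-MEM with 2% FBS, pin-dosed and incubated 48 h at 37°C. Acumen cytometry (488 nm) gave the GFP/RFP total-intensity ratio.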
PNC inhibitor: blocks assembly of the perinucleolar compartment. PC3M PTB-GFP, PNC prevalence imaging, 16 h; active compounds read low. activity change (PNC), negative = inhibition, % at 10 µM. 3.1% of 140,000 active. AID 2417;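 active means readout at or below -70, meaning at least 70% loss of cells showing the perinucleolar compartment, a nuclear body marking cancer cells; inconclusive means readout between -30 and a set limit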;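 further: plate controls were DMSO wells for no effect and camptothecin positive control wells for full effect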
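Compounds are pinned in duplicate onto adhered PC3M cells stably expressing GFP-tagged PTB and incubated 16 h at 37 C. Cells are then fixed, nuclei stained with Hoechst, and PNC-positive cells counted.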
Numbers without * were called inactive; [ ] = dose if it differs, or a comment. The sample as a whole holds a higher share of hits than the screen did. Unless noted, on the % scale 0 is the no-effect control and ±100 the full control effect.

For COc1ccc(NC(=O)CNS(=O)(=O)c2ccc(Cl)cc2)cc1OC the results were LMNA splice mod -0.6% and PNC inhibitor -113.8*.
For O=C(NC(=S)NCc1cccnc1)c1cccc2ccccc12 the results were LMNA splice mod 20.9%[46 µM].
For O=S(=O)(Nc1cccnc1)c1cccc(C(F)(F)F)c1 the results were IMPase cell inh -6.7, LMNA splice mod 6.7% and PNC inhibitor -91.5*.
CCc1nn(C(C)C(=O)Nc2cccc(C)c2C)c(=O)c2cc3occc3n12 (stereo not given) was read as IMPase cell inh 2.3, LMNA splice mod 6.1% and PNC inhibitor inconclusive.
Cc1ccc(NCCC(=O)c2cccc([N+](=O)[O-])c2)c(C)c1 was read as IMPase cell inh inconclusive, LMNA splice mod inconclusive and PNC inhibitor -83.9*.
COc1cc(CCC(=O)OCC(=O)Nc2ccccc2OC(F)F)cc(OC)c1OC was read as LMNA splice mod -10.6%[46 µM].
`Cc1cc(C(N)=O)c2cc(Br)ccc2n1` gave IMPase cell inh -7.6, LMNA splice mod -4.7% and PNC inhibitor -89.5*.
For O=c1c2ccccc2nc(/C=C/c2ccc([N+](=O)[O-])o2)n1CCCO the results were IMPase cell inh 5.7, LMNA splice mod inconclusive and PNC inhibitor -88.6*.
CC1(C)CC(NC(=O)CC2CCCCC2)CC(C)(C)N1 was read as IMPase cell inh 1.4, LMNA splice mod -2.9% and PNC inhibitor -4.2.
For CC(C)(C)OC(=O)NCCc1nnc(SCc2ccc(Cl)cc2Cl)o1 the results were IMPase cell inh 6.5, LMNA splice mod -7.5% and PNC inhibitor inconclusive.
`O=C(NCc1cccs1)C1CCCCC1` gave IMPase cell inh 2.8, LMNA splice mod 1.6% and PNC inhibitor inconclusive.
O=C(COC(=O)c1cc(-c2ccco2)nc2ccccc12)NCc1ccc2c(c1)OCO2 was read as IMPase cell inh 2.6, LMNA splice mod -10.2% and PNC inhibitor -100.0*.
Cc1ccc(S(=O)(=O)N2CCN(C(=O)CC(C)C)CC2)cc1 was read as LMNA splice mod 5.2%[46 µM].
Screening Cc1cc2c(cc1NS(=O)(=O)c1cccc(C#N)c1)n(C)c(=O)c(=O)n2C returned LMNA splice mod 10.9%[46 µM].
O=C(/C=C/c1ccc([N+](=O)[O-])cc1)N(c1ccccn1)C1CCCCC1 was read as LMNA splice mod -23.6%[46 µM].
Screening C=Cc1ccc(Cn2c(=O)cc(C)c3c(C)nn(-c4ccccc4)c32)cc1 returned LMNA splice mod -10.8%[46 µM].
Screening O=C(c1cccs1)N1CCN(Cc2ccncc2)CC1 returned IMPase cell inh -13.4, LMNA splice mod 15.0% and PNC inhibitor inconclusive.
Screening CCOC(=O)N1CCN(C(=O)c2ccccc2Oc2ccccc2)CC1 returned IMPase cell inh 14.3, LMNA splice mod 7.7% and PNC inhibitor inconclusive.
For CCCCOc1ccc(N2C(=O)CC(NCCc3ccc(S(N)(=O)=O)cc3)C2=O)cc1 (stereo not given) the results were IMPase cell inh 4.0, LMNA splice mod 2.6% and PNC inhibitor -82.3*.
Cc1ccc([N+](=O)[O-])cc1N=C(c1cccc(Br)c1)N1CCOCC1 was read as IMPase cell inh 4.9, LMNA splice mod -8.3% and PNC inhibitor -5.9.
CCc1ccccc1N1CC23C=CC(O2)C(C(=O)O)C3C1=O (stereo not given) was read as IMPase cell inh -0.2, LMNA splice mod -1.4% and PNC inhibitor -4.8.
`COc1ccccc1OCC(=O)c1[nH]c(C)c(C(C)=O)c1C` gave IMPase cell inh 8.7, LMNA splice mod 5.6% and PNC inhibitor 22.0.
O=C(COc1ccccc1)Nc1ccc2nc(SCC(=O)N3CCc4ccccc43)sc2c1 was read as LMNA splice mod 3.5%[46 µM].
Screening C[C@@H](C(=O)N[C@H](C(=O)O)c1ccccc1)n1nnc2ccccc2c1=O returned LMNA splice mod -4.1% and PNC inhibitor -112.4*.
`Cc1ccc(N2CCN(C(=O)c3c4c(nc5ccccc35)C(=O)N(C3CCCCC3)C4)CC2)c(C)c1` gave LMNA splice mod -7.9%[46 µM].
`CCc1cc[n+](-c2nc([O-])sc2C=O)cc1` gave IMPase cell inh 6.7, LMNA splice mod inconclusive and PNC inhibitor 0.2.
For CN(C)c1ccc(CNC(=O)c2cnc3sc(N4CCCC4)nn3c2=O)cc1 the results were LMNA splice mod -2.9%[46 µM].
Screening O=C(c1ccco1)N1CCN(C(=O)N2c3ccccc3Sc3ccccc32)CC1 returned IMPase cell inh -7.0, LMNA splice mod inconclusive and PNC inhibitor -89.2*.
COc1cc(C2=NOC(C(=O)NCc3ccccn3)C2)cc(OC)c1OC (stereo not given) was read as IMPase cell inh -5.6, LMNA splice mod -5.6% and PNC inhibitor inconclusive.
